# IL-1B inflam inh: inflammasome signaling inhibition, IL-1 beta readout; THP-1 LPS/ATP IL-1B secretion, AlphaLISA, 16 h; active compounds read low; activity change, % at 57.5 µM; hit rate 4.7% among 360,000; AID 743279; in the data active = activity change below about -50%; inconclusive = mostly about -30% to -49%
#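 THP-1 cells pretreated 1 hr with compounds (up to 57.5 uM final), then stimulated with LPS (250 ng/mL final) plus ATP (1.25 mM final); secreted IL-1B measured by AlphaLISA after 16 hr, decreased signal indicating inhibition.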
# HT1080-NT tox: kills 2HG-producing HT-1080-NT fibrosarcoma cells. hit rate 1.6% among 360,000. Potency, µM (titrated, usually from 46.1 µM), inactives show at the top dose activity, negative = less viability, actives largely listed as cytotoxic. HT-1080-NT fibrosarcoma viability, CellTiter-Glo ATP luminescence, 48 h;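 also: NT is the 2HG producing partner of a matched IDH1 knockdown line; potency is read from the fitted curve at half-maximal effect; 0% = DMSO-treated cells and -100% = media-only wells without cells; nearly all actives have a fitted effect of over 55% in size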
#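 Read-out is CellTiter-Glo luminescence after 10 minutes at room temperature, following 48 hours' compound treatment of HT-1080-NT cells (750 cells/well, RPMI, 5% FBS, 37 degrees C).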
# TDP1 cell CPT: DT40-hTDP1 cell growth loss with CPT; chicken DT40 Tdp1-/-;hTDP1 cells + 20 nM CPT, ATP luminescence, 48 h; Potency, µM (titrated, usually from 46.2 µM), for inactives: at the highest dose activity change, negative = growth inhibition, actives largely listed as inhibitors; hit rate 12% among 420,000; also: potency is read from the fitted curve at half-maximal effect; nearly all actives have a fitted effect of over 55% in size
#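 Chicken DT40 Tdp1-/- cells stably complemented with human TDP1 were seeded at 400 cells/well in medium containing 20 nM camptothecin, exposed to pin-transferred compounds, and grown at 37 °C for at least 48 hr. Viability was read as ATP luminescence.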
# DT40 TDP1 no CPT: qHTS for Inhibitors of human tyrosyl-DNA phosphodiesterase 1 (TDP1): qHTS in cells in absence of CPT. hit rate 15% among 420,000. Potency, µM (doses to about 46.2 µM), without a hit: at the top dose activity change, negative = growth inhibition, most hits filed as inhibitors. DT40 Tdp1-/- hTDP1 cells, no CPT, ATP luminescence, 48 h; also: potency is read from the fitted curve at half-maximal effect; nearly all actives have a fitted effect of over 55% in size
#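 Luminescent ATP content (CellTiter-Glo) served as the growth readout. Knockout chicken DT40 cells expressing human TDP1 were exposed to compounds without camptothecin for a minimum 48 hr at 37 °C.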
# HT1080 IDH1KD tx: kills HT-1080 cells with IDH1 knockdown. HT-1080 IDH1 knockdown viability, ATP luminescence, 48 h. Potency, µM (doses to about 46.1 µM), inactives show top-dose activity, negative = toxicity, most hits filed as cytotoxic. hit rate 2% among 360,000;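 also: potency is read from the fitted curve at half-maximal effect; 0% = DMSO wells and -100% = cell-free medium wells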
#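 Cytotoxicity counter-line: IDH1KD HT-1080, 48 h, CellTiter-Glo. Curves classed by r2, magnitude and activity.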
# An asterisk follows results filed as active; ? = inconclusive; nt = no result given; [ ] = another dose, or the depositor's remark. Most compounds without a hit are left out; they make up all but 19% or so of the library. Unless noted, calls follow the shape of the dose curve; as a rule, active = well fitted curve in the direction sought with a large enough effect; inconclusive = small, poorly fitted or top-dose-only effect, or another doubt; inactive = no such curve, though single readings can be large; an effect the other way counts as inactive or inconclusive. Unless noted, % is scaled to controls: 0 for no effect and ±100 for the full control effect.
SMILES,IL-1B inflam inh,HT1080-NT tox,TDP1 cell CPT,DT40 TDP1 no CPT,HT1080 IDH1KD tx
COc1cc(Cl)c(NS(=O)(=O)c2cc3[nH]c(=O)c(=O)[nH]c3cc2C)c(OC)c1,-1.0,-7.2%,22.0%,3.1%,1.0%
CC1CCN(c2nc3ccc(C(=O)N4CCN(Cc5ccccc5)CC4)cc3s2)CC1,?,-17.3%,?,?,-19.7%
Cc1ccc(NC(=O)c2cccc(NC3=NC4CS(=O)(=O)CC4S3)c2)cc1 (configuration not stated),-1.3,17.8%,-0.9%,6.2%,13.0%
O=C(CNS(=O)(=O)c1ccc2ccccc2c1)OCc1csc(-c2ccccc2)n1,-7.7,19.2%,?,20.6µM*,11.8%
COC(=O)Nc1ccc(=O)n(Cc2c(Cl)cccc2Cl)c1,0.6,-18.7%,-4.4%,-24.1%,-1.5%
COc1ccc2c(CNCc3cccs3)c(C(=O)O)n(Cc3ccc(F)cc3Cl)c2c1,nt,nt,7.31µM*,1.46µM*,nt
COc1cc(/C=N/Nc2nc(N3CCCC3)nc(N3CCCC3)n2)ccc1OCc1ccccc1F,-13.0,11.8%,16.4µM*,20.6µM*,7.9%
COc1ccc(-c2cnc(C)o2)cc1S(=O)(=O)Nc1ccc(NC(C)=O)cc1,nt,nt,-3.4%,-5.5%,nt
CCN1CCN(CC(O)COC(c2ccccc2)c2ccccc2C)CC1 (configuration not stated),2.0,-5.2%,?,-10.0%,0.0%
COc1ccc(C2N(S(=O)(=O)c3ccccc3)CCN2S(=O)(=O)c2ccc(C)cc2)cc1 (configuration not stated),32.7,2.0%,15.8µM*,14.1µM*,-2.5%
Cc1ccc(C(=O)N(Cc2cccnc2)Cc2cc3cc(C)ccc3n3nnnc23)cc1,2.9,7.0%,18.4µM*,?,4.9%
COc1cc(/C=N/N(c2ccccc2)c2ccccc2)ccc1O,?,18.4µM*,-10.2%,-0.4%,16.4µM*
Cc1ccc(NC(=O)c2cc(C)nn2-c2ccccc2)cc1,-8.1,-8.3%,?,?,10.2%
COCCn1c(=O)c(-c2ccc(Cl)cc2)nc2cnc(Oc3cccc(Cl)c3)nc21,nt,nt,-2.1%,-8.3%,nt
CCCN(Cc1cc2cc(C)ccc2[nH]c1=O)C(=O)c1cccc(Cl)c1,nt,nt,?,23.1µM*,nt
CN(C(=O)c1cnc(N2CCN(c3ncccn3)CC2)c2ccccc12)c1ccc(Cl)cc1,-83.9*,-2.6%,?,20.6µM*,-10.3%
O=C(CSc1nnc(CNC(=O)c2c(F)cccc2F)o1)NCc1ccco1,0.0,1.7%,12.3%,1.3%,-0.5%
Cc1ccc2nc(-c3ccc(SCC(=O)Nc4nc(C)cs4)nc3)[nH]c2c1,9.3,-7.7%,18.4µM*,10.3µM*,-26.7%
CCN(CC)C(=O)c1ccc(S(=O)(=O)Cc2ccc(C)cc2)c([N+](=O)[O-])c1,-68.2*,-17.7%,?,?,-11.9%
O=C(CN1CCC(NC(=O)Cc2ccccc2)CC1)Nc1ccccc1Br,0.9,-0.1%,?,-17.5%,-1.5%
CCN1CCN(c2ccc(NC(=O)COc3ccc(Cl)cc3C)cc2)CC1,-11.0,-0.9%[9.24 µM],18.4µM*,?,11.9%
Cc1ccc(N(C(=O)CNC(=O)c2ccco2)C(C(=O)NC2CCCC2)c2ccncc2)cc1C (configuration not stated),8.1,6.2%,-1.8%,12.8%,24.6%
CCN(C[C@H]1N[C@@](Cc2ccccc2)(C(=O)OC)[C@H]2C(=O)N(Cc3ccccc3)C(=O)[C@@H]12)C(=O)c1ccc(F)cc1,-16.6,5.4%,16.4µM*,?,3.0%
Cc1cccc(-n2ccc(=O)c(C(=O)Nc3ccc(S(=O)(=O)N4CCOCC4)cc3)n2)c1,-21.0,-3.4%,?,23.1µM*,-1.6%
CC[C@]12c3[nH]c4cc(CCC(=O)N(C)C)ccc4c3CCN1C(=O)[C@@H](CC(=O)NCCc1ccccn1)C[C@@H]2C(=O)N1CCN(C(=O)c2ccco2)CC1,5.8,7.2%,22.6%,0.0%,9.3%
SMILES,IL-1B inflam inh,HT1080-NT tox,TDP1 cell CPT,DT40 TDP1 no CPT,HT1080 IDH1KD tx
COc1cccc(Cn2cc(C)cc(NC(=O)NCc3ccccc3)c2=O)c1,15.7,4.0%,0.4%,2.8%,-17.4%
Cc1ccc2c(c1)cc(CN(C)Cc1nc(C)cs1)c(=O)n2C,nt,nt,0.5%,-20.3%,nt
O=C(CSc1nc(-c2ccco2)cc(C(F)(F)F)n1)Nc1ccc2c(c1)OCO2,-4.6,?,?,?,?
CC(C)=CCC/C(C)=C/CC/C(C)=C/CCC1(C)CCc2cc(O)ccc2O1 (configuration not stated),nt,4.6%,?,?,14.9%
Cc1ccc(C(=O)Nc2ccccc2N2CCCCC2)cc1[N+](=O)[O-],79.1,9.6%,?,16.4µM*,2.4%
CCCCC(CC)COC(=O)/C=C/c1ccc(OC)cc1 (configuration not stated),nt,nt,1.0%,3.9%,nt
COc1ccc(CNc2ncnc3c2nc2n3CCCC2)cc1,nt,nt,?,-17.7%,nt
O=C(CSCC(=O)N1CCN(c2ccccc2)CC1)Nc1nc(-c2ccc(Cl)s2)cs1,-26.2,-1.1%,?,?,-3.5%
CCN(c1ccc(OC)cc1)S(=O)(=O)c1ccc(-c2cc(C)no2)s1,11.8,?,-95.2%,14.6µM*,?
Cc1cccc(NS(=O)(=O)c2ccc(Cl)c(C(=O)Nc3ccccc3C)c2)c1,nt,nt,?,14.6µM*,nt
O=C(Nc1cccc(C(F)(F)F)c1)C(Sc1ncnc2ccccc12)c1ccccc1 (configuration not stated),-108.1*,-15.9%,?,20.6µM*,-27.8%
Cc1cc(C)nc(N/N=C/c2ccccc2OCc2cccc(Br)c2)n1,-62.5*,?,?,18.4µM*,?
O=c1oc2ccccc2cc1-c1csc(NN=C2CCCCC2)n1,-11.5,?,?,18.4µM*,-17.9%
CCNC(=O)Nc1ccc2c(c1)c(=O)n(C)n2Cc1ccc(Cl)cc1,13.5,29.6%,-21.9%,-17.7%,22.1%
Cn1ncc2c(NCc3cccc(Cl)c3)ncnc21,nt,nt,14.6µM*,?,nt
CCc1nn(CC(=O)NCCCOC)c(=O)c2cc3ccccc3n12,nt,nt,-3.6%,-12.4%,nt
CC(NC(=O)CN1CCN(c2cccc(Cl)c2)CC1)c1ccccc1 (configuration not stated),0.0,-3.0%,?,-25.5%,-1.3%
Cc1ccccc1C(=O)N(Cc1nc2ccccc2c(=O)[nH]1)C1CCCC1,-2.9,?,?,?,?
